Out of some 5,500 compounds screened, about 2,000 (36%) were called active. Inconclusive results (about 18%) are left out. No stated cut-off is given here; in the data, active means normalized growth mostly below about 0.91 (no sharp cut-off); inconclusive means no clear call, values can overlap the other calls; inactive means mostly above about 0.92. Some of the results follow.
Test: chemical genetic growth profiling, strain panel (AID 1159580);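 further: tested at 20 µM; growth read once vehicle control cultures reached saturation at 30 °C; 1 = growth at the plate median or of vehicle wells; lower values mean less growth of the strain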
Settings: growth OD
[1] = S. cerevisiae deletion strains, locus YAL040C, strain CLN3, active compounds read low
[2] = S. cerevisiae deletion strains, locus YCL061C, strain MRC1 (second series), active compounds read low
[3] = S. cerevisiae deletion strains, locus YDR363W, strain ESC2, active compounds read low
[4] = S. cerevisiae deletion strains, locus YER002W, strain NOP16, active compounds read low
[5] = S. cerevisiae deletion strains, locus YJR075W, strain HOC1, active compounds read low
[6] = S. cerevisiae deletion strains, locus YMR263W, strain SAP30, active compounds read low
[7] = S. cerevisiae deletion strains, locus YMR307W, strain GAS1, active compounds read low
[8] = S. cerevisiae deletion strains, locus YNL128W, strain TEP1, active compounds read low
[9] = S. cerevisiae deletion strains, locus YNL153C, strain GIM3, active compounds read low
[10] = S. cerevisiae deletion strains, locus YNL175C, strain NOP13, active compounds read low
[11] = S. cerevisiae deletion strains, locus YNL197C, strain WHI3, active compounds read low
[12] = S. cerevisiae deletion strains, locus YNL224C, strain SQS1, active compounds read low
[13] = S. cerevisiae deletion strains, locus YNL322C, strain KRE1, active compounds read low
[14] = S. cerevisiae deletion strains, locus YOR083W, strain WHI5 (second series), active compounds read low
[15] = S. cerevisiae deletion strains, locus YPL055C, strain LGE1, active compounds read low
[16] = S. cerevisiae deletion strains, locus YPL241C, strain CIN2, active compounds read low
[17] = S. cerevisiae deletion strains, locus YAL013W, strain DEP1, active compounds read low
[18] = S. cerevisiae deletion strains, locus YDR150W, strain NUM1, active compounds read low
[19] = S. cerevisiae deletion strains, locus YGR078C, strain PAC10, active compounds read low
[20] = S. cerevisiae deletion strains, locus YHR030C, strain SLT2, active compounds read low
[21] = S. cerevisiae deletion strains, locus YHR079C, strain IRE1, active compounds read low
[22] = S. cerevisiae deletion strains, locus YJL095W, strain BCK1, active compounds read low
[23] = S. cerevisiae deletion strains, locus YJR066W, strain TOR1, active compounds read low
[24] = S. cerevisiae deletion strains, locus YLR113W, strain HOG1, active compounds read low
[25] = S. cerevisiae deletion strains, locus YNL183C, strain NPR1, active compounds read low
[26] = S. cerevisiae deletion strains, locus YOR231W, strain MKK1, active compounds read low
[27] = S. cerevisiae deletion strains, locus YPL256C, strain CLN2, active compounds read low
[28] = S. cerevisiae deletion strains, locus YDL101C, strain DUN1, active compounds read low

Measured: normalized growth

COc1ccc2c3c1O[C@H]1C(=O)CC[C@@]4(O)C(C2)N(CC2CC2)CCC314 (stereo partly specified)
inactive: [1] 0.992 | [2] 0.999 | [3] 1.02 | [4] 0.991 | [5] 0.995 | [6] 1 | [7] 0.993 | [8] 0.99 | [9] 0.995 | [10] 1.01 | [11] 1.02 | [12] 0.992 | [13] 1.01 | [14] 0.999 | [15] 1 | [16] 0.999

CCCN(CCC)[C@@H]1CCc2ccc(O)cc2C1
inactive: [17] 0.964 | [1] 1.03 | [2] 0.988 | [3] 0.989 | [4] 0.972 | [6] 0.983 | [7] 1.01 | [9] 0.978 | [10] 0.982 | [11] 0.982 | [12] 1.01 | [13] 0.978 | [14] 0.996 | [15] 0.988

CC[C@@H]1Cc2cc(O)ccc2C2=C1c1ccc(O)cc1C[C@H]2CC
inactive: [17] 1.01 | [2] 0.995 | [18] 0.996 | [3] 1.02 | [4] 1.02 | S. cerevisiae deletion strains, locus YGR229C, strain SMI1, active compounds read low 1.04 | [5] 0.991 | [11] 0.954 | [13] 0.993 | [15] 1.01
active: [1] 0.852 | [19] 0.777 | [10] 0.904 | [12] 0.643 | [14] 0.507

CCCN(CCC)C1CCc2ccc(O)cc2C1 (stereo unspecified)
inactive: [17] 1.03 | [1] 1.1 | [2] 1.01 | [3] 1.01 | [4] 1.01 | [19] 0.993 | [5] 1 | [7] 1.02 | [8] 1.02 | [10] 1.01 | [11] 1.01 | [12] 0.995 | [14] 0.991 | [15] 1.02 | [16] 1.01

CC(=O)N[C@@H]1[C@@H](O)[C@H](O)[C@@H](CO)O[C@H]1O
inactive: [20] 0.993 | [21] 0.975 | [22] 0.995 | [23] 0.917 | [24] 0.993 | [25] 0.898 | [26] 0.99 | [27] 0.967

COc1ccc(/C(C#N)=C2C=C/C(=N/O)C(Cl)=C\2)cc1
active: [24] 0.851
inactive: S. cerevisiae deletion strains, locus YAR019C, strain CDC15, active compounds read low 0.972 | S. cerevisiae deletion strains, locus YBL105C, strain PKC1, active compounds read low 0.975 | S. cerevisiae deletion strains, locus YBR135W, strain CKS1, active compounds read low 0.959 | S. cerevisiae deletion strains, locus YBR136W, strain MEC1, active compounds read low 0.954 | S. cerevisiae deletion strains, locus YBR160W, strain CDC28, active compounds read low 0.976 | S. cerevisiae deletion strains, locus YDL017W, strain CDC7, active compounds read low 0.984 | S. cerevisiae deletion strains, locus YDL028C, strain MPS1, active compounds read low 0.976 | [28] 0.971 | S. cerevisiae deletion strains, locus YDL108W, strain KIN28, active compounds read low 0.969 | S. cerevisiae deletion strains, locus YDL132W, strain cdc53, active compounds read low 0.948 | S. cerevisiae deletion strains, locus YDL214C, strain PRR2, active compounds read low 0.918 | S. cerevisiae deletion strains, locus YDR052C, strain DBF4, active compounds read low 0.966 | S. cerevisiae deletion strains, locus YDR054C, strain cdc34, active compounds read low 0.958 | S. cerevisiae deletion strains, locus YDR226W, strain ADK1, active compounds read low 0.955 | S. cerevisiae deletion strains, locus YDR477W, strain SNF1, active compounds read low 0.898 | S. cerevisiae deletion strains, locus YER123W, strain YCK3, active compounds read low 0.898 | S. cerevisiae deletion strains, locus YER133W, strain GLC7, active compounds read low 0.906 | S. cerevisiae deletion strains, locus YFL009W, strain cdc4, active compounds read low 0.962 | S. cerevisiae deletion strains, locus YFL029C, strain CAK1, active compounds read low 0.965 | S. cerevisiae deletion strains, locus YFR003C, strain YPI1, active compounds read low 0.97 | S. cerevisiae deletion strains, locus YFR019W, strain FAB1, active compounds read low 0.949 | S. cerevisiae deletion strains, locus YFR028C, strain CDC14, active compounds read low 0.948 | S. cerevisiae deletion strains, locus YGR040W, strain KSS1, active compounds read low 0.864 | S. cerevisiae deletion strains, locus YGR052W, strain FMP48, active compounds read low 0.925 | S. cerevisiae deletion strains, locus YGR092W, strain DBF2, active compounds read low 0.822 | [20] 0.879 | [21] 0.996 | S. cerevisiae deletion strains, locus YHR082C, strain KSP1, active compounds read low 0.937 | S. cerevisiae deletion strains, locus YHR205W, strain SCH9, active compounds read low 0.775 | S. cerevisiae deletion strains, locus YIL147C, strain SLN1, active compounds read low 0.968 | [22] 0.842 | S. cerevisiae deletion strains, locus YJL128C, strain PBS2, active compounds read low 0.942 | S. cerevisiae deletion strains, locus YJL157C, strain FAR1, active compounds read low 0.926 | S. cerevisiae deletion strains, locus YJR016C, strain ILV3, active compounds read low 0.954 | S. cerevisiae deletion strains, locus YJR066W, strain TOR1 (second series), active compounds read low 0.85 | [23] 0.887 | S. cerevisiae deletion strains, locus YKL048C, strain ELM1, active compounds read low 0.929 | S. cerevisiae deletion strains, locus YKL067W, strain YNK1, active compounds read low 0.932 | S. cerevisiae deletion strains, locus YKL101W, strain HSL1, active compounds read low 0.893 | S. cerevisiae deletion strains, locus YKL193C, strain SDS22, active compounds read low 0.964 | S. cerevisiae deletion strains, locus YKL203C, strain TOR2, active compounds read low 0.866 | S. cerevisiae deletion strains, locus YLR133W, strain CKI1, active compounds read low 0.913 | S. cerevisiae deletion strains, locus YLR403W, strain SFP1, active compounds read low 0.866 | S. cerevisiae deletion strains, locus YML070W, strain DAK1, active compounds read low 0.915 | S. cerevisiae deletion strains, locus YMR001C, strain CDC5, active compounds read low 0.959 | S. cerevisiae deletion strains, locus YMR205C, strain PFK2 (second series), active compounds read low 0.941 | S. cerevisiae deletion strains, locus YMR277W, strain FCP1, active compounds read low 0.967 | S. cerevisiae deletion strains, locus YNL006W, strain LST8, active compounds read low 0.985 | S. cerevisiae deletion strains, locus YNL020C, strain ARK1, active compounds read low 0.922 | S. cerevisiae deletion strains, locus YNL161W, strain CBK1, active compounds read low 0.973 | [25] 0.862 | S. cerevisiae deletion strains, locus YNL207W, strain RIO2, active compounds read low 0.961 | S. cerevisiae deletion strains, locus YNL222W, strain SSU72, active compounds read low 0.971 | S. cerevisiae deletion strains, locus YNL307C, strain MCK1 (second series), active compounds read low 0.874 | S. cerevisiae deletion strains, locus YOL078W, strain AVO1, active compounds read low 0.958 | S. cerevisiae deletion strains, locus YOL136C, strain PFK27, active compounds read low 0.894 | S. cerevisiae deletion strains, locus YOR061W, strain CKA2, active compounds read low 0.903 | S. cerevisiae deletion strains, locus YOR119C, strain RIO1, active compounds read low 0.87 | [26] 0.905 | S. cerevisiae deletion strains, locus YOR329C, strain SCD5, active compounds read low 0.985 | S. cerevisiae deletion strains, locus YPL031C, strain PHO85, active compounds read low 0.854 | S. cerevisiae deletion strains, locus YPL153C, strain RAD53, active compounds read low 0.899 | S. cerevisiae deletion strains, locus YPL204W, strain HRR25, active compounds read low 0.864 | S. cerevisiae deletion strains, locus YPL209C, strain IPL1, active compounds read low 0.977 | [27] 0.967 | S. cerevisiae deletion strains, locus YPR025C, strain CCL1, active compounds read low 0.977 | S. cerevisiae deletion strains, locus YPR106W, strain ISR1, active compounds read low 0.96 | S. cerevisiae deletion strains, locus YPR111W, strain DBF20, active compounds read low 0.942 | S. cerevisiae deletion strains, strain NNK1, active compounds read low 0.979 | S. cerevisiae deletion strains, strain TSCII, active compounds read low 0.959

Cc1ccc(/C(C#N)=C2C=C/C(=N/O)C(Cl)=C\2Cl)cc1
active: [20] 0.631 | S. cerevisiae deletion strains, locus YLR262C, strain YPT6, active compounds read low 0.816 | S. cerevisiae deletion strains, locus YNR030W, strain Alg12, active compounds read low 0.877
inactive: [17] 0.953 | S. cerevisiae deletion strains, locus YBR229C, strain ROT2, active compounds read low 0.961 | S. cerevisiae deletion strains, locus YCL061C, strain MRC1, active compounds read low 0.965 | [28] 0.983 | [18] 0.963 | S. cerevisiae deletion strains, locus YEL061C, strain CIN8, active compounds read low 0.959 | [19] 0.975 | S. cerevisiae deletion strains, locus YHR087W, strain rtc3, active compounds read low 1 | S. cerevisiae deletion strains, locus YJR043C, strain POL32, active compounds read low 1.01 | [5] 1 | S. cerevisiae deletion strains, locus YLR039C, strain RIC1, active compounds read low 0.865 | S. cerevisiae deletion strains, locus YLR058C, strain SHM2 (second series), active compounds read low 0.999 | S. cerevisiae deletion strains, locus YLR085C, strain ARP6, active compounds read low 0.825 | S. cerevisiae deletion strains, locus YML094W, strain GIM5, active compounds read low 0.973 | S. cerevisiae deletion strains, locus YMR219W, strain ESC1, active compounds read low 0.991 | [6] 0.984 | [7] 0.721 | [9] 0.962 | S. cerevisiae deletion strains, locus YNL298W, strain CLA4 (second series), active compounds read low 0.885 | [13] 0.98 | [15] 0.949 | [16] 0.952 | S. cerevisiae deletion strains, locus YPR135W, strain CTF4, active compounds read low 0.681 | S. cerevisiae strains, strain wild type, active compounds read low 0.929
